This is a sample that favours compounds with a hit; in the whole collection about 9.3% have one here.
SMN2 splice up: enhancers of SMN2 splice variant expression | HEK293 SMN2-luciferase splicing reporter, luminescence, 30-36 h | Potency, µM (titrated, usually from 46.1 µM), usual class: activators | actives 2.8% (n = 210,000); also: nearly all actives have a fitted effect of over 55% in size
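HEK293 cells carry an SMN2 […]–luciferase reporter in which exon 7 inclusion puts luciferase in frame. Cells were plated 10-12 h before compound addition, then incubated 30-36 h at 37C. ONE-Glo luminescence was read; sodium butyrate at 4.5 mM final served as control.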
ELG1 repair inh: inhibitors of ELG1-dependent DNA repair in HEK293T cells. actives 2.3% (n = 330,000). Potency, µM (doses to about 46.1 µM), most hits filed as inhibitors. HEK293T ELG1-luciferase reporter, luminescence, 16 h; DNA damage induced by 5-fluorouridine; also: nearly all actives have a fitted effect of over 55% in size
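5-Fluorouridine DNA damage + compound/DMSO, 2,000 cells/well, 16 h, 37 °C/5% CO2. ONE-Glo, 30 min RT, luminescence. Readout = decrease in reporter signal.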
Rab9 promoter act: activators of Rab9 promoter; Huh7 Rab9 promoter-luciferase reporter, luminescence, 24 h; AID 485297; Potency, µM (titrated, usually from 9.22 µM), usual class: activators; actives 2.8% (n = 320,000); also: nearly all actives have a fitted effect of over 60% in size
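Quantitative HTS format; Huh7 Rab9-luciferase reporter cells (1500/well) receive compound 2 h post-plating, incubate 24 h at 37 °C, then get luciferase reagent for 10 min before luminescence reading.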
NPC1 prom act: NPC1 promoter activation; Huh7 NPC1 promoter luciferase reporter, 24 h; Potency, µM (titrated, usually from 9.22 µM), most hits filed as activators; actives 2.4% (n = 320,000); AID 485313; also: nearly all actives have a fitted effect of over 60% in size
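Huh7 cells stably carrying NPC1 promoter–luciferase, plated in Opti-MEM with 10% FBS for 2 h, were exposed to compound in DMSO for 24 h at 37 °C; luciferase reagent was added for 10 min and luminescence read.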
FLuc modulator: inhibits or activates purified firefly luciferase, miR-21 counter-screen; Potency, µM (highest dose often 57.5 µM), hits mostly inhibitors; AID 588342; P08659; purified FLuc, Km substrates, luminescence inhibition; actives 6.9% (n = 360,000); also: nearly all actives have a fitted effect of over 55% in size
Target sequence (P08659 whole entry, looked up): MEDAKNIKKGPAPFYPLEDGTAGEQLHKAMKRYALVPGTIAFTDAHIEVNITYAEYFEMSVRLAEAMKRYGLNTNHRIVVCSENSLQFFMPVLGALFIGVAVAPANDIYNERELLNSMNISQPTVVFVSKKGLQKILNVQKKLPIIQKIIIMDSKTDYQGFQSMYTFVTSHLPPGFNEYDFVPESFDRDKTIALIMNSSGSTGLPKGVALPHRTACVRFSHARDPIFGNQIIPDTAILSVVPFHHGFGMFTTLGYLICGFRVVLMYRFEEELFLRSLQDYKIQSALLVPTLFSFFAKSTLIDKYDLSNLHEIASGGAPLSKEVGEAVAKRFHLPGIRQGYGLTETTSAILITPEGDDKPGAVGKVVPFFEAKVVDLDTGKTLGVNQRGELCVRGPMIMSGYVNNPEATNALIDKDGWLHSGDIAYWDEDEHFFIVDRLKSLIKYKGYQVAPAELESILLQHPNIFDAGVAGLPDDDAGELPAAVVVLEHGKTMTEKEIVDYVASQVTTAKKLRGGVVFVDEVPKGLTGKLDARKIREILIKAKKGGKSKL
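Purified P. pyralis luciferase (10nM final) with 10uM D-luciferin and 10uM ATP (Km levels) in 50mM Tris acetate pH 7.5, 10mM Mg acetate, 0.01% Tween-20, 0.05% BSA; qHTS 6-point titration, ~60 µM downward; luminescence read.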
ELG1 genotox: inducers of genotoxicity in HEK293T ELG1-luciferase cells; HEK293T ELG1-luciferase reporter, luminescence, 16 h; Potency, µM (series often up to 46 µM), usual class: activators; actives 1.3% (n = 330,000); AID 504466; also: nearly all actives have a fitted effect of over 60% in size
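DMSO vehicle served as control against compound-treated ELG1-luciferase HEK293T cells; exposure lasted 16 hr at 37 °C and 5% CO2, followed by ONE-Glo luminescence detection after 30 min.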
Hits are given with their value; – = inactive; ? = inconclusive; · = no result shown; [ ] = another dose, or the depositor's remark. Calls follow the shape of the dose curve; as a rule, active = well fitted curve in the direction sought with a large enough effect; inconclusive = small, poorly fitted or top-dose-only effect, or another doubt; inactive = no such curve, though single readings can be large; an effect the other way counts as inactive or inconclusive.

SMILES	SMN2 splice up	ELG1 repair inh	Rab9 promoter act	NPC1 prom act	FLuc modulator	ELG1 genotox
COc1ccc(C(=O)Nc2nnc(C)s2)cc1	11.2µM	·	·	·	13.5µM	·
COc1ccc(/C=N/Nc2ncc(Br)cn2)c(OC)c1	22µM	?	?	–	2.7µM	7.3µM
Cc1ccc(CNC(=O)c2ccc[nH]2)cc1	–	–	–	–	–	–
Cc1ccsc1/C=N\NC(=O)c1n[nH]c2c1CCC2	1.6µM	?	0.63µM	1µM	2.1µM	?
CCc1ccc(NC(=O)CN2C(C(=O)OC)=C(c3ccccc3)c3ccccc3S2(=O)=O)cc1	–	·	·	·	–	·
CC(=O)c1ccc(NS(=O)(=O)c2ccc(C)cc2)cc1	–	–	–	–	–	–
C/C(=N\OC(=O)c1ccccc1F)c1nccs1	–	–	–	–	1.35µM	–
CCOC(=O)c1oc2c(c1C)-c1nn(Cc3cccc(Cl)c3)cc1CC2	–	·	·	·	–	·
COc1cc2ccccc2cc1C(=O)N/N=C/c1ccc2c(c1)OCO2	·	–	–	–	?	–
O=c1c2oc3ccccc3c2n(Cc2ccc(Cl)cc2)c(=O)n1Cc1ccccc1	·	·	·	·	–	·
COc1ccc(C(=O)NCC(c2cccs2)N2CCc3ccccc32)cc1OC (centres undefined)	·	?	–	–	–	–
FC(F)Oc1cccc(NC(=S)N2CCN(c3ccccn3)CC2)c1	–	–	–	–	–	–
COc1ccc(/C=N/NC(=O)c2cccc(Br)c2)cc1CN1CCOCC1	·	–	–	–	–	–
CCOC(=O)c1cccc(NC(=O)CSc2nc3ccccc3c(=O)n2CC)c1	–	–	–	–	–	–
CCc1cccc(C)c1NC(=O)C1C2CCC(O2)C1C(=O)O (centres undefined)	–	–	–	–	–	–
CCCCCCCCC/C(=N\O)c1ccccn1	–	?	?	?	16.9µM	?
Cn1c(-c2ccc(F)cc2)cnc1SCC(=O)Nc1ccccc1N1CCOCC1	12.6µM	?	1.26µM	1.58µM	0.953µM	1.84µM
CCN1CCN(Cc2ccc(OCc3ccccc3)cc2)CC1	–	?	–[1.84 µM]	4µM	21µM	10µM
COc1ccc(S(=O)(=O)N2CCCC2)cc1C(C)C	–	–	–	–	–	–
N/C(=N\OC(=O)c1ccc(Cl)cc1)c1[nH]ncc1Br	·	?	3.2µM	?	0.13µM	?
CC(=O)c1sc(NC(=O)c2ccc(C)c(C)c2)nc1C	8.9µM	?	1.8µM	1.6µM	2.4µM	–
COC(=O)C1(Cc2ccc(O)cc2)OC(=O)C(O)=C1c1ccc(O)cc1 (centres undefined)	·	–	–	–	?	–
O=C(Nc1cc(Cl)cc(Cl)c1)c1cc(S(=O)(=O)N2CCc3ccccc3C2)ccc1F	·	·	·	·	–	·
S=C(NCCc1ccccc1)N/N=C/c1cccc(Cl)c1Cl	–	–	–	–	–	–
Cc1cc(C)n(-c2nc(NCC3CCCO3)c3c4c(sc3n2)COC(C)(C)C4)n1 (centres undefined)	–	18µM	–	–	?	–
SMILES	SMN2 splice up	ELG1 repair inh	Rab9 promoter act	NPC1 prom act	FLuc modulator	ELG1 genotox
CCCOC(=O)Nc1ccc(N2CCCCC2)cc1	14.1µM	·	·	·	3.01µM	·
Cc1ccccc1CN1CCC(CNc2ncnc3onc(-c4ccc(F)cc4)c23)CC1	·	·	·	·	–	·
Cc1ccc(NC(=O)C2CCN(S(=O)(=O)c3c(C)n[nH]c3C)CC2)c(C)c1	·	–	–	–	–	–
Cc1cccc(/N=C/c2c(O)c3ccccc3oc2=O)n1	–	–	–	–	5.36µM	–
N#Cc1ccc(/C=C/C(=O)c2ccccc2)cc1	·	?	–	–	5.4µM	?
O=c1[nH]c(COc2ccc(Cl)cc2Cl)nc2ccccc12	·	?	2.24µM	2.51µM	1.69µM	9.2µM
Cc1ccc(-c2nn3c(C)nnc3s2)cc1NC(=O)CSc1ccc(Cl)cc1	–	21µM	–	–	–	–
Cc1csc(Nc2cccc3ccccc23)n1	–	?	–	–	?	–
CCc1cc(C(=O)Cc2ccccn2)c(O)cc1O	·	?	–	–	–	–

Screens: PubChem BioAssay, National Center for Advancing Translational Sciences (NCATS)
